Measurements: PubChem BioAssay
Several values for one entry are separate records, joined by “and”; a condition that tells them apart may be missing. Equal entries are not always repeated.

Assays:
[1] = system: Botulinum neurotoxin type F light chain protease (Clostridium botulinum); assay: Clostridium botulinum type F light chain protease inhibitors, microsphere substrate cleavage, validation (AID 588459); details: multiplex microsphere protease substrate cleavage assay, flow cytometry; at 10 µM; active compounds read high
[2] = target: Botulinum neurotoxin type A (Clostridium botulinum) (UniProt P0DPI0); assay: BoNT/A light chain protease inhibitors, biochemical, multiplex microsphere flow cytometry, validation set (AID 588460); details: at 10 µM, active compounds read high
[3] = target: Lethal factor (Bacillus anthracis) (UniProt P15917); assay: Bacillus anthracis lethal factor inhibition, microsphere flow cytometry protease assay, validation at 10 µM (AID 588461); details: multiplex microsphere protease cleavage assay, active compounds read high

Measured: inhibition

O=C(CN1CC[n+]2c(-c3cccs3)csc21)c1ccc(Br)cc1
inactive: [1] 0.8% | [2] -0.2% | [3] -1.6%

O=C1Cc2ccccc2C(c2ccccc2)N1 (centres undefined)
inactive: [1] -0.1% | [2] -0.3% | [3] -3.1%

Cc1cccc(N(C)C(=S)Oc2ccc3ccccc3c2)c1
inactive: [1] -0.1% | [2] -0.6% | [3] -4.3%

Cc1cc(O)c(C(=O)Cc2csc(C)n2)c(O)c1
inactive: [1] -5.7% | [2] -2.4% | [3] 0.7%

CCNC(=O)C(Cc1ccccc1)NC(=O)OCc1ccccc1 (centres undefined)
inactive: [1] 0.3% | [2] -1.4% | [3] 5.5%

O=C1C(Cc2c[nH]c3ccccc23)NC(=S)N1Cc1ccccc1 (centres undefined)
inactive: [1] -0.2% | [2] 0.3% | [3] -1.8%

CC(=O)N(C(C)=O)c1nc2nc(C)cc(C)n2n1
inactive: [1] 5.2% | [2] 0.6% | [3] 1.4%

COC(=O)c1[nH]c2ccc(F)cc2c1NC(=O)C1=COCCO1
inactive: [1] 0% | [2] 0.8% | [3] -4.9%

COc1ccc(-c2cc3cc(OC)c(OC)cc3c(C)n2)cc1
inactive: [1] -3.3% | [2] 1.2% | [3] 4.5%

O=C(O)CCSc1nc2ccccc2s1
inactive: [1] -0.7% | [2] -1.2% | [3] -9.8%

O=C1C(=O)N2C(=C1C(=O)N1CCCCCC1)c1ccccc1CC21CCCC1
inactive: [1] 0.3% | [2] 0.4% | [3] -3%

CC(=O)OCC[N+](C)(C)C
inactive: [1] -3.2% and 0.5% | [2] 0.2% and -1.8% | [3] 3.8% and -0.3%

Cc1ccc(Nc2ncccc2C(=O)O)cc1C
inactive: [1] 0.8% | [2] -0.2% | [3] -6.3%

COc1cc2c(cc1OC)CN(Cc1ccc(C)s1)CC2
inactive: [1] 2.4% | [2] 0.7% | [3] -1.2%

CC[C@]1(O)CC2CN(CCc3c([nH]c4ccccc34)[C@@](C(=O)OC)(c3cc4c(cc3OC)N(C=O)[C@H]3[C@@](O)(C(=O)OC)[C@H](OC(C)=O)[C@]5(CC)C=CCN6CC[C@]43[C@@H]65)C2)C1 (some centres undefined)
inactive: [1] 1.5% | [2] 0% | [3] -12.5%

O=C(CCC1CCCN(C(=O)c2ccsc2)C1)NCc1ccc(F)c(F)c1 (centres undefined)
inactive: [1] 2.2% | [2] -0.6% | [3] -6.8%

COc1ccc(C(=O)Nc2cccc3cccnc23)cc1OC
inactive: [1] -2.2% | [2] -2.2% | [3] -4.6%

CSCC[C@H](NC(=O)OC(C)(C)C)C(=O)N1CCC(C(=O)N[C@@H](C)C(=O)O)CC1
inactive: [1] -3.4% | [2] 0.4% | [3] -4.2%

O=C1C(Cc2ccccc2)NC(=S)N1c1ccccc1 (centres undefined)
inactive: [1] 3.8% | [2] 0.9% | [3] -7.8%

NS(=O)(=O)c1cc2c(cc1C(F)(F)F)NC(Cc1ccccc1)NS2(=O)=O (centres undefined)
inactive: [1] 2.4% | [2] 1.4% | [3] 3.5%

Cc1nc(NC(CC(C)C)C(=O)O)c2nc(C)oc2n1 (centres undefined)
inactive: [1] 1.1% | [2] 1.1% | [3] -5.4%

CC(CN1c2ccccc2Sc2ccccc21)N(C)C (centres undefined)
inactive: [1] -0.2% | [2] -1.5% | [3] -11.5%

CC(=O)Nc1ccc(OS(=O)(=O)c2c(C)cc(C)cc2C)cc1
inactive: [1] -3.3% | [2] -1% | [3] -0.9%

COc1ccc(C(=O)CC2OC(=O)c3c2ccc(OC)c3OC)cc1 (centres undefined)
inactive: [1] 0.2% | [2] 0.7% | [3] 3.4%

Cc1cc(C(=O)NC(CC(C)C)C(=O)O)cc(C)c1[N+](=O)[O-] (centres undefined)
inactive: [1] -4.1% | [2] -0.3% | [3] -5.7%

COc1cccc(N2CC34C=CC(O3)C(C(=O)O)C4C2=O)c1 (centres undefined)
inactive: [1] 3.9% | [2] 0.3% | [3] 6%

CC(=O)[C@H]1CC[C@H]2[C@@H]3C[C@H](C)C4=CC(=O)CC[C@]4(C)[C@H]3[C@@H](O)C[C@]12C
inactive: [1] 5.1% | [2] 0.9% | [3] -8.6%

COc1ccc2c(c1)CC[C@@H]1[C@@H]2CC[C@]2(C)C(=O)CC[C@@H]12
inactive: [1] -4% | [2] -1.5% | [3] -5%
